# Luciferase inh: Firefly luciferase inhibition profiling of diverse chemical library using quantitative high-throughput screening. Potency, µM (top dose mostly 115 µM), actives largely listed as inhibitors. hit rate 2.5% among 76,000. Luciferin 4-monooxygenase (Photinus pyralis), P08659. AID 1347043, 2019. purified P. pyralis luciferase, luminescence, biochemical; note: nearly all actives have a fitted effect of over 65% in size
#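 Inhibitors were tested against purified firefly luciferase in a biochemical, low-substrate format (both substrates at 10uM) and luminescence measured with a CCD imager.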
# 3T3 cytotox: Cytotoxic Profiling in NIH 3T3 Cell Line of Diverse Libraries Using Quantitative High-Throughput Screening; NIH 3T3 viability, CellTiter-Glo ATP luminescence, 48-72 h; Potency, µM (titrated, usually from 96.7 µM), usual class: inhibitors; AID 1345082, 2018; hit rate 4.3% among 94,000; note: nearly all actives have a fitted effect of over 55% in size
#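 Viability of NIH 3T3 cells after 48 or 72 hr compound treatment at 37 °C was assessed by CellTiter-Glo, with luminescence imaged following a 10 min room-temperature step.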
# HEK cytotox: Cytotoxic Profiling in HEK 293 Cell Line of Diverse Libraries Using Quantitative High-Throughput Screening. AID 1345083, 2018. HEK 293 viability, ATP luminescence (CellTiter-Glo), 48-72 h. hit rate 6.6% among 94,000. Potency, µM (titrated, usually from 115 µM), usual class: inhibitors; note: nearly all actives have a fitted effect of over 60% in size
#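 HEK 293 cells at 250 cells/well were exposed to compounds by pintool transfer for 48 or 72 hr at 37 degree Celsius, 5% CO2. Viability was read as ATP-coupled luminescence with CellTiter-Glo after 10 min at room temperature.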
# GPT2 inh: Primary qHTS assay for inhibitors of Glutamate pyruvate transaminase 2 (GPT2) | AID 1671188, 2021 | Alanine aminotransferase 2 (Homo sapiens), Q8TD30 | Recombinant GPT2, coupled pyruvate oxidase/HRP Amplex Red fluorescence | hit rate 0.25% among 100,000 | Potency, µM (titrated, usually from 57.7 µM), most hits filed as inhibitors; note: nearly all actives have a fitted effect of over 60% in size
#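 GPT2 10ng/uL, a-KG 250uM, L-Ala 2mM, HEPES pH7.5 + 0.0001% Tween; 30 min RT. Then Amplex mix (PO/HRP/ThPP), 30 min RT dark, fluorescence. AOA 50uM used as positive control.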
# NPR1 antag: Natriuretic polypeptide receptor (hNpr1) antagonism - Primary qHTS; Atrial natriuretic peptide receptor 1 (Homo sapiens), P16066; HEK293 hNpr1 GloSensor cGMP, ANP-stimulated luminescence; Potency, µM (titrated, usually from 46.3 µM), actives largely listed as inhibitors; hit rate 1.6% among 76,000; AID 1347048, 2019; calls by dose curve; note: nearly all actives have a fitted effect of over 60% in size
#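 Compound pre-incubated 30 min at room temperature on GloSensor-loaded HEK293 cells stably carrying hNpr1 and the pGS-40F cGMP biosensor. Stimulation uses hNppA at 0.1 nM final; luminescence is taken at baseline and 20 min post-agonist.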
# A number is an active result; 0 = inactive; ? = inconclusive; - = not tested or not shown; [ ] = dose if it differs, or a comment. Most compounds without a hit are left out; they make up all but 10% or so of the library. Unless noted, calls come from the whole dose curve; as a rule, active = well fitted curve in the direction sought with a large enough effect; inconclusive = small, poorly fitted or top-dose-only effect, or another doubt; inactive = no such curve, though single readings can be large; an effect the other way counts as inactive or inconclusive.
SMILES,Luciferase inh,3T3 cytotox,HEK cytotox,GPT2 inh,NPR1 antag
O=C(c1cccc(OC2CN(C3CCCCCC3)C2)c1)N1CCCC1,-,0,?,0,-
O=C(CC1CCCCC1)N1CCCC(c2noc(COc3ccccc3)n2)C1 (stereo unspecified),0,40µM,?,0,?
Cn1ncc(N2CCC(CNC(=O)c3cccc4ccnn34)C2)cc1=O (stereo unspecified),0,0,0,0,0
C=CCNC(=O)N[C@H]1CCN2C(=O)c3ccccc3NC(=O)[C@@H]2C1,0,0,0,0,0
O=C(c1ccccc1Cl)N1CCCN(c2ccc3nnc(C4CC4)n3n2)CC1,-,0,0,-,-
COc1ccc(CN2Cc3[nH]nc(-c4cccnc4OC)c3CC2=O)cc1,0,?,71µM,0,0
O=C(c1ccccc1F)N1CCn2c(nn(-c3ccc(Cl)cc3)c2=O)C1,-,0,?,0,-
CC1CCC2C(C(=O)O)=COC(O[C@@H]3O[C@H](CO)[C@@H](O)[C@H](O)[C@H]3O)C12 (stereo partly specified),-,-,-,0,-
Cc1cc(=O)n(CC(=O)Nc2ccccc2C)c(N2CCC(C)CC2)n1,0,?,?,0,0
Cc1ccc(NC(=O)c2cc(-c3ccc[nH]3)n[nH]2)cc1F,8.9µM,?,?,0,0
COc1ccc(-c2cc3c(=O)n(CCNC(=O)c4ccccc4C)ccn3n2)cc1,10µM,0,?,0,0
CN1CC(c2ccccc2)CC2(CCN(C(=O)CCc3cccnc3)CC2)C1 (stereo unspecified),0,0,0,0[11.5 µM],0
Cc1ccc(C(=O)N2CCCC(C(=O)N3CCC(N4Cc5cccn5C4=O)CC3)C2)cc1 (stereo unspecified),-,0,0,0,-
O=C(Nc1cnc(-c2cccc(Cl)c2)nc1)c1ccccc1F,1µM,0,0,0,0
Cc1nc2cnccn2c1C(=O)NC1CC1,-,0,?,-,-
COc1ccc(Nc2ccnc(N3CCC(NC(=O)Nc4ccc(Cl)cc4)CC3)n2)cc1,-,32µM,20µM,0,-
COc1cccc(-c2cn3cc(C(=O)N4CCN(C(C)=O)CC4)nc3s2)c1,-,?,?,0,-
COc1cccc(CNC(=O)C2CCN(C(=O)c3ncn4c3COC(c3ccccc3)C4)CC2)c1 (stereo unspecified),22.4µM,0,0,0,0
COCc1ccc2c(c1)c(OC(C)(C)C(=O)NC1CCN(C)CC1)nn2CCC(C)C,0,89.1µM,?,0,0
CCNC(=O)C12CCCC=C1N(C1CCCC1)C(=O)CC2 (stereo unspecified),40µM,0,0,0,0
COc1ccc(-c2ccc(C(=O)N(C)c3ccccc3)cc2)nn1,-,12.6µM,22.4µM,-,-
Cc1ccc2nc([C@H]3CCN(C(=O)c4ccccc4)C3)[nH]c2c1,0,0,?,?,0
Cc1ccc(Nc2ccnc(N3CCC(C(=O)N(C)C)CC3)n2)cc1,-,?,?,0,-
CN(C)C(=O)CC1CCCCN(Cc2ccccc2)C1=O (stereo unspecified),0,0,0,0,0
COc1ccc(-n2cc(-c3ccnc(N(C)Cc4cnccn4)n3)cn2)cc1,?,?,?,0,0
SMILES,Luciferase inh,3T3 cytotox,HEK cytotox,GPT2 inh,NPR1 antag
Cc1ccc(S(=O)(=O)N2CCCC(Cn3c(C)nc4cccnc43)C2)cc1C (stereo unspecified),0,?,?,?,?
CCc1nc(C)c(C(=O)N2CCC3(CCCN(Cc4cccc(C)c4)C3)C2)o1 (stereo unspecified),0,?,?,0,0
CC[C@H]1CN(C(=O)c2ccc(F)cc2)CC[C@H]1CC(=O)NC(C)C,0,0,0,0,0
COc1ccccc1N1CCCc2ncc(C(=O)N(C)Cc3ccccc3)cc21,0,?,100µM,0,0
O=C(COc1ccccc1)N1CC(CNc2cccnc2)C2(C1)CN(c1ccccc1)C2 (stereo unspecified),0,?,71µM,0,0
Cc1ccc(-c2nc(C(=O)NCc3cccc(Br)c3)no2)cc1,?,?,?,0,0
O=C(NCC1CC1)C1CCCN(c2nccc(Nc3ccccc3F)n2)C1 (stereo unspecified),-,?,?,0,-
C=C(C(=O)O)[C@H]1C[C@]2(C)[C@@H](O)CC[C@]23O[C@H]1C[C@@H]3C,-,-,-,0,-
